# Source: publication PMC6919601, “Identification of Plasmodium dipeptidyl aminopeptidase allosteric inhibitors by high throughput screening” (PLoS ONE, 2019)
# The whole screen tested about 110,000 compounds, of which about 230 (0.21%) showed an effect of 50% or more. The entries come from a sample that favours strong results as a whole.
# Biological target: DPAP1 (Plasmodium falciparum, UniProt Q8IIJ9)
# Assay: primary screen, percent inhibition; read by cleavage of a fluorogenic dipeptide substrate; higher = more effect of the substance
# Set-up: species or system P. falciparum D10 trophozoite lysates; single well
# Description: HTS was performed in black 384-well plates. The first and last two columns of each plate contained our negative (DMSO) and positive (10 μM JCP410) controls, and the 20 central columns the test compounds at 10 μM. Compounds were first diluted 50-fold into assay buffer (50 mM sodium acetate, 5 mM MgCl2, 10 mM β-mercaptoethanol, and 0.1% CHAPS, pH 5.5) from a 10 mM DMSO stock plates. One microliter of this 200 μM intermediate stock plate was dispensed into the assay plate. […] After 30 min, the reaction was quenched with 20 μL of 0.5 M acetic acid, and the fluorescent intensity measured at 523 nm (λex = 492 nm) using an Analyst HT multimode plate reader (Molecular Devices).
# 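Further: 30 min substrate incubation versus DMSO and 10 µM JCP410 controls.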
# DPAP1, sequence (Q8IIJ9 whole entry, looked up): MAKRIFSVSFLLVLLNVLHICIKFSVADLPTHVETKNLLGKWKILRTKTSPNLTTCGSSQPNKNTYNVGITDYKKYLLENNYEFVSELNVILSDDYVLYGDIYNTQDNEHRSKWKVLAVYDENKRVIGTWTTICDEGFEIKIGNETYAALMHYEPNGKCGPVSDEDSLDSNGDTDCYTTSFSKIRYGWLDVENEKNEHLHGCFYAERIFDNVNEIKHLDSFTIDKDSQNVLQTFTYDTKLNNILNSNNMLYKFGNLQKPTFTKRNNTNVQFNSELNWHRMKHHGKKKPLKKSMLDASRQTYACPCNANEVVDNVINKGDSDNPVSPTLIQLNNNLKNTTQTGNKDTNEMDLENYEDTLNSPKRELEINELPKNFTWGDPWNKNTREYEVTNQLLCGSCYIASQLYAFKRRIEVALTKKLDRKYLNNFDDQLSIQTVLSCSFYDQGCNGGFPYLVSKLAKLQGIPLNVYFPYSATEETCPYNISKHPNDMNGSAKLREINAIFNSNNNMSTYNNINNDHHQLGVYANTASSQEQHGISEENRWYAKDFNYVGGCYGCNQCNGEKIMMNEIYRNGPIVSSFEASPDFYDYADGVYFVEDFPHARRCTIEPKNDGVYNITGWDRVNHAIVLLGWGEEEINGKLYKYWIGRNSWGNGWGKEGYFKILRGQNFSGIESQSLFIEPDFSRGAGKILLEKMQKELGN
row,SMILES,% Inhibition @ 10 uM [%]
1,CC(C)CCN1CSC2=C(C#N)C(c3ccc(Cl)cc3)CC(=O)N2C1 (stereo not shown),54.6
2,COc1cc(CN2CCc3c([nH]c4ccccc34)C2)cc2c1OCO2,-5.11
3,Cc1nc(SCC(N)=O)c(C#N)c(C)c1C,-0.239
4,CCn1c2ccccc2n2cc(-c3ccc4c(c3)OCO4)nc12,0.486
5,CCC(=O)/N=c1/n(C)c2ccccc2n1CCOc1ccccc1,0.512
6,CCOC(=O)C1=C(O)/C(=C\c2cc(C)n(-c3ccccc3C(F)(F)F)c2C)N=C1C,52.7
7,Cc1nc2c3ccccc3n3c(CCCC(=O)O)nnc3n2n1,-2.92
8,CCOC(=O)N1CCC(NC(=O)Cc2cn(C)c3ccccc23)CC1,-2.41
9,COC(=O)/C(C#N)=C/c1c(Oc2cccc(C)c2C)nc2ccccn2c1=O,-5.1
10,COCCN(Cc1ccco1)C(=O)c1cc2c(Cl)nc3ccccc3c2s1,3.88
11,CCCCN(CC)C(=O)c1noc2c1COc1ccccc1-2,-1.72
12,CCC1CCCCN1CCCNC(=O)c1cc2cc3cc(OC)ccc3nc2s1 (stereo not shown),1.22
13,CCOc1ccc(-c2cn3ncsc3n2)cc1,2.41
14,CN(Cc1ccco1)C(CNS(=O)(=O)c1ccccc1)c1ccccc1 (stereo not shown),-0.671
15,COc1ccc2nc3sc(C(=O)NCCCN4CCCC4=O)cc3cc2c1,84.6
16,Cc1cc(C)c2oc(C(=O)Nc3nnc(CC(C)C)s3)cc(=O)c2c1,3.51
17,CC(=O)NS(=O)(=O)c1ccc(NC(=O)COc2ccc(C)cc2)cc1,-0.473
18,COc1ccc(-n2c(=S)[nH]c3sc4c(c3c2=O)CCC4)cc1,84.1
19,CCC1CCc2nc(S)c(C#N)c(C(F)(F)F)c2C1 (stereo not shown),88.2
20,CCOC(=O)N1CCC(NS(=O)(=O)c2c(C)nc3scc(C)n3c2=O)CC1,-8.17
21,CCOc1ccc(C(=O)Nc2ccc(-c3nc4ncccc4o3)cc2)cc1Cl,-4.82
22,Cc1nsc2ccc(Cl)cc12,55
23,COc1ccc(C(=O)NCc2nnc(SCC(=O)NC3CCCCC3)o2)cc1,76.6
24,COc1ccc(C2CC(=O)N3CN(CCCc4ccccc4)CSC3=C2C#N)cc1OC (stereo not shown),30.5
25,Nc1c(C(=O)Nc2ccccn2)sc2nc(-c3cccs3)cc(C(F)(F)F)c12,-5.07
26,O=c1oc2c(cc(NS(=O)(=O)c3ccc(F)cc3)c3ccccc32)s1,-2.54

row,SMILES,% Inhibition @ 10 uM [%]
1,Cc1ccc(NC(=O)C(C)Oc2ccccc2C)c(C)c1 (stereo not shown),6.79
2,CCC(C)NC(=O)c1ccccc1NS(=O)(=O)c1ccc(NC(C)=O)cc1 (stereo not shown),-0.872
3,CSc1nc(N)c2c3c(sc2n1)CN(Cc1ccccc1)CC3,-1.66
4,COc1ccc(C(=O)CC(=O)c2ccc(OC)c(OC)c2)c(O)c1,4.74
5,CN(CCNC(=O)c1noc2c1COc1ccccc1-2)C1CCCCC1,2.73
6,Oc1c2nc(S)nc-2cnn1-c1ccccc1,87.4
7,COc1cc(-c2nnc3sc(-c4ccc(C(C)(C)C)cc4)nn23)cc(OC)c1OC,2.89
8,Cc1cc(C)c2c(=O)n(CC(=O)NCc3ccccc3Cl)sc2n1,83.7
9,CCOc1ccc(C2C(C#N)=C(N)SC(N)=C2C#N)cc1OC,57.7
10,Cc1nnc(NC(=O)CSc2nnc(CNC(=O)c3cccs3)o2)s1,-3.39
11,COc1ccc2nc3sc(C(=O)NCCN(C)Cc4ccccc4)cc3cc2c1,-2.12
12,COc1ccc(OC)c(NC(=O)c2ccc(OC(C)C)cc2)c1,-1.88
13,COc1ccc(OC)c(-n2cc(-c3ccccc3)nc2SC)c1,4.49
14,Oc1nc(SCc2ccccc2)nc(O)c1Cc1ccccc1,-2.12
15,O=[N+]([O-])c1c(NCCO)cc(Cl)c2nonc12,5.66
16,Cc1ccc(NC(=O)C(Cc2ccc([N+](=O)[O-])cc2)N2C(=O)c3ccccc3C2=O)cc1[N+](=O)[O-] (stereo not shown),-2.47
17,O=C(Nc1ccc(Br)cn1)c1cc2n(n1)C(C(F)(F)F)CC(c1ccccc1)N2 (stereo not shown),50.4
18,Cc1ccc(CNC(=O)c2nn(C)c3c2CSc2ccccc2-3)cc1,51.6
19,Cn1c2ccccc2c2cnn(CC(=O)N3CCN(c4ccccn4)CC3)c(=O)c21,4.53
20,COc1ccccc1CNC(=O)[C@H](CCSC)N1Cc2ccccc2C1=O,2.93
21,Cc1ccc(C(=O)NC2(C(F)(F)F)C(=O)Nc3c2c(=O)[nH]c(=O)n3-c2ccc(Cl)cc2)cc1 (stereo not shown),-3.39
22,N#CNC(=N)CSc1nc(-c2ccccc2)cc(C(F)(F)F)c1C#N,0.0719
23,N#Cc1sc2nc(-c3cccs3)cc(C(F)(F)F)c2c1N,-2.32
24,COCCNC(=O)c1noc2c1COc1ccc(C)cc1-2,-3.77
25,Cc1cccc(NC(=O)CSc2nc(-c3cccs3)cc(C(F)(F)F)c2C#N)n1,18.3
26,O=C(CN1CCCC1)Nc1c2c(nc3ccccc13)N(c1ccccc1)CC2,0.144

row,SMILES,% Inhibition @ 10 uM [%]
1,CN(C)c1ccc(NC(=O)C23CC4CC(C2)CC(n2cnc(Cl)n2)(C4)C3)cc1,-0.305
2,COCCNC(=O)c1sc2ncn(CC(=O)N3CCC(C)CC3)c(=O)c2c1C,-2.17
3,c1cc(CNC2CCCCC2)ccn1,1.84
4,COc1ccc(CN2CCN(c3cccc(C)c3C)CC2)cc1OC,9.04
5,CCCCNC(=O)c1cn(C)c(=O)c2cc(OC)c(OC)cc12,-5.67
6,N#CC1=C2SCN(CCN3CCOCC3)CN2C(=O)CC1c1ccc(F)cc1 (stereo not shown),49.5
7,COc1cc(CN2CCN(c3ccccc3C)CC2)cc(OC)c1,1.9
8,O=C(Nc1ccc2c3c1C1C=CCC1CN3CC1CC=CC21)c1ccccc1 (stereo not shown),2.4
9,COc1cccc(C(=O)N2CCN(C(=O)CCC3CCCC3)CC2)c1,0.587
10,Cc1cccc(Nc2nc(-c3sc(N)nc3C)cs2)c1,2.7
11,CCOC(=O)C1=C(O)/C(=C\c2cc(C)n(-c3cc(C)ccc3OC)c2C)N=C1C,3.47
12,COc1ccc(CN2CCN(Cc3cccc(C)c3)CC2)c(OC)c1OC,53.3
13,Cc1ccc(C2CC(=O)N3CN(CCC(C)C)CSC3=C2C#N)cc1 (stereo not shown),43.8
14,O=C(c1ccc(Br)cc1)N1CCN(c2ccc(F)cc2)CC1,0.815
15,Cc1nc(O)nc(O)c1S(=O)(=O)N1CCN(CCOc2ccc(Cl)cc2)CC1,-1.38
16,COCCCNC(=O)c1noc2c1COc1ccc(C)cc1-2,5.1
17,Cc1ccc(NC(=O)CN2C(=O)S/C(=C\c3ccccc3O)C2=O)cc1,50.5
18,CCCSc1nc(N)c2c3c(sc2n1)CCCC3,10.6
19,CCNc1nc(-c2ccccc2)cs1,89.1
20,CCOC(=O)/C=C(\C)N1N=C2c3ccc(OC)cc3CCC2C1c1ccc(F)cc1 (stereo not shown),-1.77
21,COc1ccc2nc3sc(C(=O)N4CCN(C)CC4)cc3cc2c1,-5.06
22,Cc1cccc(Oc2nc3ccccn3c(=O)c2/C=C(\C#N)c2nc3ccccc3[nH]2)c1,6.78
23,CCOc1ccc(C2c3c(oc4ccccc4c3=O)C(=O)N2c2nc(C)c(C(=O)OC)s2)cc1 (stereo not shown),70.8
24,COc1ccc(C(=O)CCC(=O)NC2=NCCS2)cc1,-3.21
25,CC(C)OCCCNC(=O)c1nn(C)c2c1COc1ccccc1-2,-1.72
26,CC(Sc1nc(-c2ccccc2)c(-c2ccccc2)[nH]1)C(=O)O (stereo not shown),-3.04

row,SMILES,% Inhibition @ 10 uM [%]
1,Cc1ccc(N(CC(=O)Nc2ccc(CC#N)cc2)S(=O)(=O)c2ccccc2)c(C)c1,-6.77
2,COc1cc(C2CC(=O)N3CN(Cc4ccco4)CSC3=C2C#N)ccc1O (stereo not shown),17.5
3,Cc1ccc(C2CC(=O)N3CN(CCc4ccccc4)CSC3=C2C#N)cc1 (stereo not shown),64
4,Cc1nc(NC(=O)c2cc(Cl)ccc2Cl)ccc1Br,0.755
5,COc1cc(C(=O)NCc2nnc(SCC(=O)NC3CCCCC3)o2)cc(OC)c1OC,1.64
6,COc1ccc(C2CC(=O)N3CN(Cc4ccccc4)CSC3=C2C#N)c(OC)c1 (stereo not shown),32.1
7,Cc1csc(NC(=O)C(CCS(C)(=O)=O)N2Cc3ccccc3C2=O)n1 (stereo not shown),0.0322
8,CCOC(=O)c1cc(C)n(CC2CCC(C(=O)Nc3cccc(C)n3)CC2)c1C (stereo not shown),-0.943
9,COc1ccc2nc(Cl)c(C3CC(c4ccc(Cl)cc4)=NN3C(C)=O)cc2c1 (stereo not shown),4.18
10,N#CC1=C2SCN(C3CCCCC3)CN2C(=O)CC1c1ccccc1F (stereo not shown),37.8
11,CCc1nc2ccccc2c(NC(=O)CN2CCCC2)c1C,-4.96
12,Cc1ccccc1-c1ccccc1N,-0.305
13,CSc1ccc(C2CC(=O)N3CN(C)CSC3=C2C#N)cc1 (stereo not shown),75
14,O=C(NCCc1c[nH]c2ccccc12)c1noc2c1COc1ccccc1-2,91.5
15,COc1ccc(-n2c(SCC(=O)N3CCOCC3)nc3sc4c(c3c2=O)CCC4)cc1,9.91
16,CCCN1C(=O)c2n[nH]c(C)c2C1c1cccnc1 (stereo not shown),-4.67
17,COc1ccc(CN(Cc2ccccc2)S(=O)(=O)c2ccc(-n3cnnn3)c(C)c2)cc1,2.08
18,COC(=O)c1sccc1-n1c(S)c(C#N)c(N)c(C#N)c1=N,-2.21
19,N=C(Cc1cccc2ccccc12)NOC(=O)c1cccs1,3.66
20,O=C(CSc1nc2ccccc2o1)N1CCN(c2nnc(-c3ccccc3)c3ccccc23)CC1,2.46
21,N#Cc1ccc(-c2cccnc2)nc1SCc1ccccc1,61.4
22,O=C1C(c2ccccc2)=C(c2ccccc2)C(=O)N1O,3.25
23,COc1ccc(C2=N/C(=C\c3cccc(C(F)(F)F)c3)C(=O)O2)cc1OC,6.11
24,CCOc1ccc(C2CC(=O)N3C(=C2C#N)SCC3(O)c2ccc(OCC)cc2)cc1 (stereo not shown),-0.0235
25,Cc1cc(C)n(CC(O)Cn2c3ccccc3c3ccccc32)n1 (stereo not shown),-10.2
